Experimental findings from PubChem BioAssay (NCATS) are described below.

A number with no mark means an inactive call. The call rests on the fitted dose curve; in most records, active means well fitted curve in the direction sought with a large enough effect; inconclusive means small, poorly fitted or top-dose-only effect, or another doubt; inactive means no such curve, though single readings can be large; an effect the other way counts as inactive or inconclusive. Results filed as inconclusive are left out.

The first test can be described thus: qHTS assay for measurement of the activity of small molecule inhibitors on Zika virus induced Caspase-3 activity in human astrocytoma cells (AID 1224859).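 Further: plate controls were ZIKV-infected untreated cells for no effect and uninfected cells for full effect.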 Particulars: SNB-19 ZIKV-induced caspase-3/7, luminescence, 6 h; series mostly up to 45.7 µM; activity change, negative = inhibition: at the top concentration. The procedure, abridged: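 Luminescence read-out (Caspase-Glo 3/7, 30 min RT) of caspase activity in SNB-19 cells infected 6 h with ZIKV, 2 FFU/cell, after 1 h compound pretreatment; % inhibition from induction normalised to uninfected (0%) and infected (100%) wells.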
A general note: Quantitative high-throughput screening tests each substance at several concentrations.
With `O=C(CN1CCNCC1)NC1CCCCC1`, the “activity change, negative = inhibition” value was 6.46%.
Turning to `C[n+]1ccccc1/C=N/O`, the “activity change, negative = inhibition” value was 6.12%.
Still for that read-out and setting: next, `CCN(CC)CCc1nc(-c2ccccc2)no1`: 18.3%; `C1CCN2C[C@@H]3C[C@@H](CN4CCCC[C@@H]34)[C@H]2C1`: 0.43%; `CCN(CC)CC1CCCCN1CC(=O)N1c2ccccc2C(=O)Nc2cccnc21` (stereo not given): 1.1%.
For the compound `CN1CCN(C(=O)C2CCCCC2)CC1`, the “activity change, negative = inhibition” value is -0.859%.
The same measure, in the same setting: next, `COCC(=O)Nc1c(I)c(C(=O)NCC(O)CO)c(I)c(C(=O)N(C)CC(O)CO)c1I` (stereo not given): -13.9%; `CN(C(=O)c1c(O)c2ccccc2n(C)c1=O)c1ccccc1`: 0.304%; `CC(=O)SC[C@@H](Cc1ccccc1)C(=O)NCC(=O)OCc1ccccc1`: 12.8%.
Still for that read-out and setting: next, `C/C=C/C(=O)N(CC)c1ccccc1C`: 1.3%; `Cc1ccsc1C(=CCCN1CCC[C@@H](C(=O)O)C1)c1sccc1C`: -0.316%.
With `C[C@@H](c1ncncc1F)C(O)(Cn1cncn1)c1ccc(F)cc1F` (stereo not given in full), the “activity change, negative = inhibition” value was -3.35%.
Same read-out and setting: next, `Cc1c(N(C)C)c(=O)n(-c2ccccc2)n1C`: 17.6%.
Still for that read-out and setting: next, `CCOC(=O)[C@H](CCc1ccccc1)N[C@@H](C)C(=O)N1Cc2cc(OC)c(OC)cc2C[C@H]1C(=O)O`: -5.99%.
The same measure, in the same setting: next, `COC(=O)c1cccnc1`: -9.88%; `O=C(O)Cc1cn(-c2ccccc2)nc1-c1ccc(Cl)cc1`: 2.21%.
For the compound `CCOc1ccc(C(=O)OCCN(CC)CC)cc1`, the “activity change, negative = inhibition” value was -5.65%.
On the same count and under the same terms, next, `Cc1cc(O)cc(C)c1Cl`: 7.59%.
On the same count and under the same terms, next, `CN1C(C)(C)CCCC1(C)C`: -1.39%; `Cc1ccc2c(c1)c1c3n2CCNC3CCC1` (stereo not given): 0.0553%.
Same read-out and setting: next, `CCCOC(=O)c1ccc(N)cc1`: -14.3%; `O=C(NCC(O)CO)c1c(I)c(C(=O)NCC(O)CO)c(I)c(N(CCO)C(=O)CO)c1I` (stereo not given): -15.1%.
`Cn1c(=O)c2c(ncn2CCO)n(C)c1=O`: the “activity change, negative = inhibition” value was -11.9%.
Still for that read-out and setting: next, `NNC(=O)CP(=O)(c1ccccc1)c1ccccc1`: -4.76%; `Nc1ccncc1N`: -13.7%; `CC(CN(C)C)C(C)(O)Cc1ccc(Cl)cc1` (stereo not given): -9.27%.
Regarding `O=C(O)[C@@H]1[C@H]2C[C@H]3c4[nH]c5ccccc5c4CCN3C[C@@H]2CC[C@@H]1O`, the “activity change, negative = inhibition” value was 3.9%.
On the same count and under the same terms, next, `Cn1cc(C(=O)[C@@H]2CCc3nc[nH]c3C2)c2ccccc21`: -3.3%; `Cc1c(Cn2ccnc2)c2ccccc2n1CCC(=O)O`: 0.412%; `Cc1ccc(C(C)C)c(O)c1`: 1.86%.
On the same count and under the same terms, next, `O=C(O)c1ccccc1OP(=O)(O)O`: -1.09%; `C=CCNC(N)=S`: 0.459%.
Same read-out and setting: next, `CC1(C)S[C@@H]2[C@H](NC(=O)C(C(=O)O)c3ccccc3)C(=O)N2[C@H]1C(=O)O` (stereo not given in full): -3.1%; `OCC(O)CS` (stereo not given): -7.84%.
As to `CN1CC(=O)NC1=N`, the “activity change, negative = inhibition” value was -4.71%.
Regarding `NC(=O)c1ccc([N+](=O)[O-])cc1Cl`, the “activity change, negative = inhibition” value is -2.11%.
As for `COc1ccc(NS(=O)(=O)c2ccc(N)cc2)nn1`, the “activity change, negative = inhibition” value is 4.87%.

A short description of a further test: qHTS assay to identify small molecule inhibitors of chordoma cells - UCH-1 (AID 1259355). Further: on the % scale 0 is the no-effect control and ±100 the full control effect; nearly all actives have a fitted effect of over 55% in size. To be noted: UCH-1 chordoma viability, CellTiter-Glo, 48 h, combination, with auranofin plus four topoisomerase inhibitors; series mostly up to 46.1 µM; activity, negative = inhibition: at the top concentration. The procedure, abridged: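 Cells (800/well) were seeded and left overnight at 37 C, 5% CO2, then treated with drugs at 15 concentrations plus a combination mix of auranofin, camptothecin, doxorubicin, rubitecan and topotecan. Viability after 48hr was read by CellTiter-Glo luminescence.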
Take `O=C(CN1CCNCC1)NC1CCCCC1`: the “activity, negative = inhibition” value was -2.85%.
On the same count and under the same terms, next, `C[n+]1ccccc1/C=N/O`: -16.9% [at 20.6 µM].
Same read-out and setting: next, `CCN(CC)CCc1nc(-c2ccccc2)no1`: -2.32% [at 20.6 µM].
Take `C1CCN2C[C@@H]3C[C@@H](CN4CCCC[C@@H]34)[C@H]2C1`: the “activity, negative = inhibition” value was 3.94% [at 20.6 µM].
Consider `CCN(CC)CC1CCCCN1CC(=O)N1c2ccccc2C(=O)Nc2cccnc21` (stereo not given), for which the “activity, negative = inhibition” value was -6.18%.
Same read-out and setting: next, `CN1CCN(C(=O)C2CCCCC2)CC1`: -2.93%; `COCC(=O)Nc1c(I)c(C(=O)NCC(O)CO)c(I)c(C(=O)N(C)CC(O)CO)c1I` (stereo not given): -17.7% [at 20.6 µM]; `CN(C(=O)c1c(O)c2ccccc2n(C)c1=O)c1ccccc1`: -17.2%.
On the same count and under the same terms, next, `CC(=O)SC[C@@H](Cc1ccccc1)C(=O)NCC(=O)OCc1ccccc1`: -2.32% [at 20.6 µM]; `C/C=C/C(=O)N(CC)c1ccccc1C`: 8.76% [at 20.6 µM].
The same measure, in the same setting: next, `Cc1ccsc1C(=CCCN1CCC[C@@H](C(=O)O)C1)c1sccc1C`: -17.3%; `C[C@@H](c1ncncc1F)C(O)(Cn1cncn1)c1ccc(F)cc1F` (stereo not given in full): -3.42%.
As to `Cc1c(N(C)C)c(=O)n(-c2ccccc2)n1C`, the “activity, negative = inhibition” value was 5.61%.
The same measure, in the same setting: next, `CCOC(=O)[C@H](CCc1ccccc1)N[C@@H](C)C(=O)N1Cc2cc(OC)c(OC)cc2C[C@H]1C(=O)O`: -4.29%; `C[C@H]1COc2c(C3(N)CC3)c(F)cc3c(=O)c(C(=O)O)cn1c23`: -4.38%; `COC(=O)c1cccnc1`: -10.6%.
As for `O=C(O)Cc1cn(-c2ccccc2)nc1-c1ccc(Cl)cc1`, the “activity, negative = inhibition” value was -11.3%.
For the compound `CCOc1ccc(C(=O)OCCN(CC)CC)cc1`, the “activity, negative = inhibition” value was -23.5%.
On to `Cc1cc(O)cc(C)c1Cl`, for which the “activity, negative = inhibition” value was 5.17%.
Same read-out and setting: next, `CN1C(C)(C)CCCC1(C)C`: -6.89%.
Regarding `Cc1ccc2c(c1)c1c3n2CCNC3CCC1` (stereo not given), the “activity, negative = inhibition” value was -16.5%.
With `CCCOC(=O)c1ccc(N)cc1`, the “activity, negative = inhibition” value is -18.5%.
Same read-out and setting: next, `O=C(NCC(O)CO)c1c(I)c(C(=O)NCC(O)CO)c(I)c(N(CCO)C(=O)CO)c1I` (stereo not given): -12.8% [at 20.6 µM]; `Cn1c(=O)c2c(ncn2CCO)n(C)c1=O`: -5.46%; `NNC(=O)CP(=O)(c1ccccc1)c1ccccc1`: -9.7%.
Still for that read-out and setting: next, `Nc1ccncc1N`: -4.61%; `CC(CN(C)C)C(C)(O)Cc1ccc(Cl)cc1` (stereo not given): -3.86%; `O=C(O)[C@@H]1[C@H]2C[C@H]3c4[nH]c5ccccc5c4CCN3C[C@@H]2CC[C@@H]1O`: -11.2% [at 20.6 µM].
Take `Cn1cc(C(=O)[C@@H]2CCc3nc[nH]c3C2)c2ccccc21`: the “activity, negative = inhibition” value is -15.6%.
Still for that read-out and setting: next, `Cc1c(Cn2ccnc2)c2ccccc2n1CCC(=O)O`: -1.01%.
The same measure, in the same setting: next, `Cc1ccc(C(C)C)c(O)c1`: 16.1%; `O=C(O)c1ccccc1OP(=O)(O)O`: -7.01% [at 1.88 µM].
Still for that read-out and setting: next, `C=CCNC(N)=S`: -6.13%; `CC1(C)S[C@@H]2[C@H](NC(=O)C(C(=O)O)c3ccccc3)C(=O)N2[C@H]1C(=O)O` (stereo not given in full): -17%; `OCC(O)CS` (stereo not given): -27.3%.
As to `CN1CC(=O)NC1=N`, the “activity, negative = inhibition” value was -13.4%.
Turning to `NC(=O)c1ccc([N+](=O)[O-])cc1Cl`, the “activity, negative = inhibition” value is -10.7%.
On the same count and under the same terms, next, `COc1ccc(NS(=O)(=O)c2ccc(N)cc2)nn1`: -8.54% [at 20.6 µM].
